Assay outcomes deposited in PubChem by National Center for Advancing Translational Sciences (NCATS).
Resorufin_fluor: compounds fluorescent in resorufin spectral region; Compound fluorescence, resorufin region 547/598 nm, buffer; active compounds read high; max dye-equivalent concentration, M; 59,000 compounds, 0.04% hits; AID 588
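Dye-equivalent concentration values derive from comparing each well's 547/598 nm fluorescence against resorufin standards included on every plate. Incubation was 15 min at room temperature in 100 mM Tris, pH 8.0.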
Texas_Red_fluor: compound fluoresces in the Texas Red spectral region; Compound fluorescence, Texas Red channel, 547/618 nm; active compounds read high; max dye-equivalent concentration, M; 59,000 compounds, 0.06% hits; AID 587; in the data active means max dye-equivalent concentration above about 10 nM; inconclusive means between about 1.1 nM and that limit
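Compound titrations in 100 mM Tris pH 8.0 were incubated 15 min at room temperature and read at 547 nm excitation / 618 nm emission. Texas Red six-point standard curve on each plate converted fluorescence to dye-equivalent concentration.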
Rhodamine_autofl: compound fluoresces in the rhodamine spectral region; max dye-equivalent concentration, M; Rhodamine-region fluorescence, 547/598 nm, Tris buffer; active compounds read high; 59,000 compounds, 0.05% hits; in the data active means max dye-equivalent concentration above about 11 nM; inconclusive means between about 1.1 nM and that limit
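qHTS spectral profiling of compounds without any target or enzyme present, in pH 8.0 Tris buffer; plates were read after a 15-minute room-temperature incubation using the rhodamine-region filter set.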
Fluorescein_autfl: fluorescein region autofluorescence. Compound autofluorescence, 480/540 nm, fluorescein-equivalent; active compounds read high. max fluorescein-equivalent concentration, M. 59,000 compounds, 0.91% hits. AID 593; in the data active means max fluorescein-equivalent concentration above about 10 nM; inconclusive means between about 1.1 nM and that limit
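Compounds (23 nL) in 100 mM Tris pH 8.0, 15 min at room temperature, then fluorescence read at 480 nm excitation/540 nm emission. Signal converted to fluorescein-equivalent concentration from an on-plate fluorescein standard curve.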
A647_fluor: compound fluoresces in the A647 spectral region; Compound fluorescence, A647 channel (570/671 nm), Tris buffer; max dye-equivalent concentration, M; 59,000 tested, under 10 active;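 further: values scaled relative to a standard on each plate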
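Compounds pinned into 100 mM Tris pH 8.0, 15 min at room temperature, then read with 570 nm excitation/671 nm emission filters. Fluorescence normalized to an on-plate six-point Alexa 647 standard curve, giving dye-equivalent concentration per compound concentration.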
A488_autofl: compound fluoresces in the A488 spectral region. compound autofluorescence, A488 spectral region, dye equivalency; Compound Type: qHTS ECL - MLSMR. max dye equivalency, M. 59,000 compounds, 0.1% hits. AID 591
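Read-out: relative fluorescence at 480/540 nm, expressed as Alexa 488 dye-equivalent concentration from a six-point A488 standard included per plate. Conditions: 100 mM Tris, pH 8.0; 15 min incubation, room temperature.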
Numbers without * were called inactive; i = inactive; u = inconclusive; ! = a repeat was not active. Rows were chosen to be rich in hits. Some 0.9% of all compounds tested hit in one or more screens of this group. Unless noted, how the calls were made is not given here.

SMILES Resorufin_fluor Texas_Red_fluor Rhodamine_autofl Fluorescein_autfl A647_fluor A488_autofl
CC(C)(C)OC(=O)c1c(N)n(Cc2ccco2)c2nc3ccccc3nc12 i i i 2.8e-08M* 1e-08 i
N#CC(C#N)=Cc1cc(O)c(O)c(O)c1 i i i 4.4e-08M* 5.8e-08 u
O=C(O)c1ccccc1-c1c2cc(Br)c(=O)cc-2oc2[c]([Hg])c(O)c(Br)cc12 2.9e-07M* 1.5e-08M* 3.8e-07M* 1.7e-05M* 2.8e-08 7.8e-07M*
CC1=C[C@@H]2c3cccc4[nH]cc(c34)C[C@H]2N(C)C1 i i i 5.9e-08M* 3.5e-08 u
N#C/C(=C\c1ccc(O)c(O)c1)C(N)=S i u i 2.5e-08M* 1e-08 i
CC[C@H](CO)NC(=O)[C@H]1C=C2c3cccc4[nH]cc(c34)C[C@H]2N(C)C1 i i i u 1e-09 i
CCNC(C)(C)[C@@H](SS)c1ccc(Br)cc1 i i i i 1e-09 i
Nc1c(C(=O)NCCc2ccccc2)c2nc3ccccc3nc2n1CCN1CCOCC1 i i i u 3.6e-08 i
C=CCn1c(O)c(C=NCCN(C)C)c(=O)[nH]c1=O i i i u 1e-09 i
CC(C)C[C@H]1C(=O)N2CCC[C@@H]2[C@@]2(O)O[C@](NC(=O)[C@@H]3C=C4c5cccc6[nH]cc(c56)C[C@@H]4N(C)C3)(C(C)C)C(=O)N12 i i i 4.9e-08M* 1e-09 u
COC[C@@H]1OC(=O)c2coc3c2[C@]1(C)C1=C(C3=O)[C@H]2CCC(=O)[C@]2(C)C[C@@H]1OC(C)=O i u i u 3.5e-08 i
CN1C[C@H](CO)C=C2c3cccc4[nH]cc(c34)C[C@H]21 i i i 1.5e-08M* 6.5e-09 i
C=CCn1c(O)c(C=Nc2ccc(N(CC)CC)cc2)c(=O)[nH]c1=O i i i 1.4e-08M* 1e-09 i
Cc1ccc(-n2c(O)c(C=Nc3ccccc3N)c(=O)[nH]c2=O)cc1C i i i u 3.2e-08 i
C=CCN1CCc2cccc3c2[C@@H]1Cc1ccc(O)c(O)c1-3 i i i u 1e-09 i
COc1cc(C=C(C#N)C#N)cc(O)c1O i i i 2.5e-08M* 3.7e-08 i
CO[C@@H]([CH2][Hg])CN1C(=O)c2ccccc2S1(=O)=O.Cn1c(=O)c2nc[nH]c2n(C)c1=O i i i u 3.4e-08 i
CC(C)[C@H]1C(=O)N2CCC[C@@H]2[C@]2(O)O[C@@](NC(=O)[C@H]3C=C4c5cccc6[nH]cc(c56)C[C@H]4N(C)C3)(C(C)C)C(=O)N12 i i i 2.7e-08M* 2.9e-09 i
c1ccc2c(c1)[nH]c1cnccc12 i i i u 3.7e-08 i
O=C(O)[C@H]1[C@H](C(=O)O)[C@H]2CC[C@@H]1O2 i i i i 1e-09 i
O=C(Cn1ncc2c3ccccc3n(Cc3cccc(Cl)c3)c2c1=O)N1CCC2(CC1)OCCO2 i u i 2.5e-08M* 1e-09 u
C[C@@H]1Cc2cc3c(cc2C(c2ccc(N)cc2)=NN1)OCO3 i u i i 4.9e-09 i
CC(C)[C@]1(NC(=O)[C@H]2C=C3c4cccc5[nH]cc(c45)C[C@H]3N(C)C2)O[C@@]2(O)[C@H]3CCCN3C(=O)[C@H](Cc3ccccc3)N2C1=O i i i u 1e-09 i
CN1C(=O)C(Cc2c[nH]c3ccccc23)C(=O)N(C)C1=O 1e-08M* u 1.4e-08M* 3.4e-08M* 3.7e-08 u
